Compound activity: PubChem, National Center for Advancing Translational Sciences (NCATS)
NPC1 prom act – activates the NPC1 promoter; AID 485313; Potency, µM (titrated, usually from 9.22 µM), inactives show at the highest dose activation, usual class: activators; Huh7 NPC1 promoter luciferase reporter, 24 h; 320,000 compounds, 2.4% hits; also: % of control where 0% means no effect; nearly all actives have a fitted effect of over 60% in size
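Cells: Huh7 expressing luciferase under the NPC1 promoter, 1500/well. Seeded 2 h, compound added, incubated 24 h at 37 °C. Luciferase reagent, 10 min ambient, then luminescence.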
ELG1 genotoxic – genotoxicity induction in ELG1-luciferase HEK293T cells | HEK293T ELG1-luciferase reporter, luminescence, 16 h | Potency, µM (doses to about 46 µM), inactives show top-dose activity change, positive = activation, most hits filed as activators | 330,000 compounds, 1.3% hits | AID 504466; also: % of control where 0% means no effect; nearly all actives have a fitted effect of over 60% in size
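Cells (2,000/well) expressing the ELG1-luciferase fusion are dosed by pin tool and kept 16 hr at 37 °C, 5% CO2. Signal comes from ONE-Glo luciferase reagent after 30 min at room temperature.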
SMN2 splice enh – increases expression of the SMN2 splice variant; HEK293 SMN2-luciferase splicing reporter, luminescence, 30-36 h; Potency, µM (highest dose often 46.1 µM), without a hit: at the top dose activity change, positive = activation, most hits filed as activators; 210,000 compounds, 2.8% hits; AID 1458; also: % of control where 0% means no effect; nearly all actives have a fitted effect of over 55% in size
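qHTS luciferase splicing reporter: luminescence rises when SMN2 exon 7 is included in transfected HEK293 cells. Compound exposure lasted 30-36 h at 37C, with 4.5 mM final sodium butyrate as control, followed by a ONE-Glo read.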
FLuc modulator – counter-screen for miR-21 project: firefly luciferase inhibitors or activators; AID 588342; P08659; purified FLuc, Km substrates, luminescence inhibition; Potency, µM (top dose mostly 57.5 µM), for the others: top-dose activity change, negative = inhibition, usual class: inhibitors; 360,000 compounds, 6.9% hits;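 also: plate controls were vehicle for no effect and reference inhibitor for full effect; nearly all actives have a fitted effect of over 55% in size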
Target sequence (P08659 whole entry, looked up): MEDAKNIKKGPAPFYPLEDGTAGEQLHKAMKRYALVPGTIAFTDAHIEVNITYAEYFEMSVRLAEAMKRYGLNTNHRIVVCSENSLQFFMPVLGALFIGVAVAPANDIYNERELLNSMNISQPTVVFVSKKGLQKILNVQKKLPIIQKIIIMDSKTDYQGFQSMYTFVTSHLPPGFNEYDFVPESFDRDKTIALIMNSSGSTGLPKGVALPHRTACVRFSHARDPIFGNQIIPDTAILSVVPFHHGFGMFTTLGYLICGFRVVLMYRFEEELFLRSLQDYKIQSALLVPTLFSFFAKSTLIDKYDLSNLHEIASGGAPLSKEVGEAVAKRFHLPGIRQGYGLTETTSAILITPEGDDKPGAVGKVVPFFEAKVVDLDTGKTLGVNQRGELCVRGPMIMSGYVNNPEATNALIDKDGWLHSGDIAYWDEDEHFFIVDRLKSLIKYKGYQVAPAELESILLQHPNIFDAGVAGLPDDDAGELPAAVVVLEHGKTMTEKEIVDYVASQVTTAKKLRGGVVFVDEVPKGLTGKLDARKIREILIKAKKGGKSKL
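Biochemical qHTS of compounds, final roughly 60 µM downward over six points, against 10 nM purified firefly luciferase using Km concentrations of substrates (10 uM D-luciferin, 10 uM ATP) in Tris acetate pH 7.5 buffer; luminescence output.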
Rab9 prom act – activates the Rab9 promoter; Huh7 Rab9 promoter-luciferase reporter, luminescence, 24 h; Potency, µM (series often up to 9.22 µM), for the others: top-dose activation, negative = inhibition, usual class: activators; 320,000 compounds, 2.8% hits; also: % of control where 0% means no effect; nearly all actives have a fitted effect of over 60% in size
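Measured in stably transfected Huh7 cells bearing a Rab9 promoter–luciferase construct: 24 h compound treatment at 37 °C, followed by luminescence detection.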
Active calls of the source: *; ? = inconclusive; . = not tested or not shown; [ ] = another dose, or the depositor's remark. Only some compounds are listed: those with a hit (about 7.4% of all), similar ones and a draw of the others. Calls follow the shape of the dose curve; as a rule, active = well fitted curve in the direction sought with a large enough effect; inconclusive = small, poorly fitted or top-dose-only effect, or another doubt; inactive = no such curve, though single readings can be large; an effect the other way counts as inactive or inconclusive. Potency is read from the fitted curve at half-maximal effect.

SMILES | NPC1 prom act | ELG1 genotoxic | SMN2 splice enh | FLuc modulator | Rab9 prom act
Cc1c(C(=O)NCc2ccc(F)cc2)oc2ccc(S(=O)(=O)N3CCCCC3)cc12 | . | . | . | -2% | .
CCCCOc1ccc(C(=O)Nc2ccc(OCC(=O)N3CCOCC3)cc2)cc1 | ? | 9% | . | 1.1µM* | 22%
Cc1cc(C)c2oc(-c3cccc(NC(=O)c4ccc(F)cc4)c3)nc2c1 | 0% | 2% | -26% | -14% | 13%
C/C(=N\NC(=O)c1c(Cl)c(C)nn1C)c1cccc(NC(=O)c2cccc(F)c2)c1 | 2% | -17% | . | 11µM* | 16%
Cc1cc(C)n(-c2cc(C(C)(C)C)nc3c(-c4ccccc4)cnn23)n1 | 2.5µM* | ? | . | 1.9µM* | 2.8µM*
CCOC(=O)c1ccc(NC(=O)C(=O)NCc2ccccn2)cc1 | 4% | 3% | -3% | -12% | -2%
Cc1ccc(CSCCNC(=O)C2CCN(S(=O)(=O)Cc3ccccc3)CC2)cc1 | . | . | . | -5% | .
Cc1ccc(-c2noc(C3CCCN(C(=O)c4ccccc4Br)C3)n2)o1 (configuration not stated) | ? | 19% | . | ? | ?
COc1cc(-c2noc(-c3ccc(N4CCOCC4)c([N+](=O)[O-])c3)n2)cc(OC)c1OC | . | . | . | 19µM* | .
CCOc1ccc(NC(=O)c2oc3ccccc3c2NC(=O)c2cc(C)cc(C)c2)cc1 | . | . | -9% | 4% | .
Cc1c(Cl)cccc1NC(=O)c1cccc(OC(F)F)c1 | 18% | 5% | -8% | ? | 19%
Cc1nc(NCc2ccccc2)c2nc(-c3ccccc3)n(CC3CCN(C)CC3)c2n1 | . | . | 4% | . | .
CC(C)c1c(C(=O)N/N=C/c2ccncc2)nnn1-c1nonc1N | 3% | 0% | . | ? | -4%
COc1cc(NC(=O)c2noc3c2CCc2ccccc2-3)cc(OC)c1OC | . | . | -29% | ? | .
COc1cccc(-c2cc(C(=O)NCc3ccco3)no2)c1 | 3.2µM* | 10µM* | 11µM* | 11µM* | 1.8µM*
CC(=O)C1CCC2C3CC(C)C4=CC(=O)CC[C@@]4(C)C3C(O)C[C@@]12C (some centres not stated) | . | . | -15% | . | .
CCOC(=O)C1CCCN(C(=O)CSCc2ccccc2)C1 (configuration not stated) | ? | 14% | 4% | ? | 6%
Cc1ccc(-c2nc3s/c(=C\c4ccco4)c(=O)n3n2)cc1 | -4% | -1% | 0% | 0.76µM* | 4%
CCn1nc(NS(=O)(=O)c2ccccc2)c2cc3cc(C)ccc3nc21 | 0% | 8% | . | 15µM* | 0%
Cc1ccc(NC(=O)Cc2csc(C)n2)c(C)c1 | . | . | 10% | -7% | .
Cc1cc(O)c(C(=O)/C=C/c2ccccc2Br)c(=O)o1 | 4% | 12% | . | ? | -18%
Cc1ccc(Nc2nc(N)nc(CSc3nc4ccccc4s3)n2)cc1 | 3% | -7% | -1% | -26% | 0%
CC1=NN(C(N)=S)C(=O)C1N=Nc1ccccc1Cl (configuration not stated) | 17% | 9% | . | ? | 15%
O=C(CNc1cccc2ccccc12)N/N=C/c1ccc(C(=O)O)cc1 | 2% | 0% | -5% | -18% | 10%
CCCc1nnc(-c2ccc(OC)cc2)o1 | 16% | 16% | -18% | ? | 16%
SMILES | NPC1 prom act | ELG1 genotoxic | SMN2 splice enh | FLuc modulator | Rab9 prom act
O=C(O)c1ccc(/C=C/c2nc3ccccc3c(=O)[nH]2)cc1 | 12% | -3% | . | 15µM* | -5%
Cc1cc(NC(=O)COc2ccccc2)ccc1Cl | ? | ? | . | 27µM* | 28%
COc1cccc(/C=C2\SC(N3CCCC(C)C3)=NC2=O)c1OC (configuration not stated) | ? | ? | . | 5.4µM* | ?
CC(C)(C)c1ccc(-c2conc2N)cc1 | ? | 12% | 18µM* | 2.7µM* | 2.5µM*
O=C(O)c1ccc(/C=C(\c2nc3ccccc3[nH]2)c2nc3ccccc3s2)cc1 | 2% | -7% | . | 15µM* | -1%
c1ccncc1 | . | . | -3% | . | .
Fc1ccc(N2CCN(C3=Nc4cccc5cccc3c45)CC2)cc1 | 24% | 2% | 0% | 15µM* | 15%
CCOC(=O)Cn1c(=O)n(-c2ccccc2OC)c2nc(-c3ccccc3)nc(C(N)=O)c21 | . | . | . | -1% | .
